High-throughput results from PubChem BioAssay.
Sampled rows, rich in hits. Any-hit rate of the full collection: about 1.6%.
p53ts 32C kill: cytotoxicity in p53ts cells at permissive temperature | Potency, µM (doses to about 46.1 µM), usual class: cytotoxic | H1299-p53A138V at 32C, ATP luminescence viability, 24 h | hit rate 0.93% among 130,000 | AID 924; also: nearly all actives have a fitted effect of over 55% in size
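ATP-content luminescence (ATPlite) read-out after 24 h compound exposure at 32C in H1299-p53A138V cells (600/well). Tested up to 46 uM. Normalized to DMSO (0%) and 100 uM tamoxifen (100% killing); Hill-fit AC50.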
IkB sig inh: inhibitors of IkB signaling in ABC-DLBCL cells | ABC-DLBCL IkBa-CBG/CBR dual luciferase ratio, 4 h; response scale: scaled: untreated 0%, proteasome inhibitor 100% | Potency, µM (highest dose often 57.1 µM) | hit rate 0.04% among 110,000; active = well fitted curve in the direction sought with a large enough effect in the signal ratio, not every such curve was filed as active; inconclusive = small, poorly fitted or top-dose-only effect, or a change in a side signal; the % refers to the signal ratio;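 also: the direction sought is a rising ratio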
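Curves were fitted separately to fusion (green), unfused (red) and ratio luminescence, then classed by r2, magnitude and activity. Cells: OCI-Ly3, 4 h compound plus doxycycline at 37C; 10 uM MG-132 defined full response.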
p53ts 39C tox: p53ts cell cytotoxicity, nonpermissive temperature | H1299-p53A138V viability at 39C, ATP luminescence, 24 h | Potency, µM (top dose mostly 46.1 µM), hits mostly cytotoxic | hit rate 1.5% among 130,000 | AID 902; also: nearly all actives have a fitted effect of over 55% in size
Imprint erasure: genomic imprint erasure induction. mouse ES Peg3-LacZ reporter, beta-gal luminescence, 40 h. Potency, µM (titrated, usually from 60.7 µM), most hits filed as activators. hit rate 0.02% among 110,000. AID 1948
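Readout: BetaGlo luminescence (5 min, room temp) for LacZ from the normally silent maternal Peg3 allele in female Peg3LacZ-Neo ES cells. Cells 300/well, 40 h, 37C, 5% CO2. Data normalized per plate to negative controls.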
Large screens that a line does not name were inactive. Unless noted, calls follow the shape of the dose curve; as a rule, active = well fitted curve in the direction sought with a large enough effect; inconclusive = small, poorly fitted or top-dose-only effect, or another doubt; inactive = no such curve, though single readings can be large; an effect the other way counts as inactive or inconclusive.

COCCn1c(C)cc(C(=O)CSc2nnc(C)s2)c1C	p53ts 32C kill 12.6µM, p53ts 39C tox 12.6µM
Cc1nn(-c2ccccc2)c2c1N(CCCC(=O)NCc1ccc(OC(C)C)cc1)C(=O)CS2	none
CCCCCn1c(NCc2ccc(OC)cc2)nc2ccccc21	p53ts 32C kill inconclusive, IkB sig inh inconclusive, p53ts 39C tox 15.8µM
Cc1ccc2c(c1)N(CC(=O)NCC1COc3ccccc3O1)C(=O)CO2 (configuration not stated)	none
Cc1ccc(S(=O)(=O)c2c(C)nn(C(C)(C)C)c2OC(=O)c2ccco2)cc1	p53ts 32C kill inconclusive, IkB sig inh inconclusive, p53ts 39C tox 25µM
Cc1cc(C(=O)Cn2nnc3ccccc3c2=O)c(C)n1Cc1cccs1	p53ts 32C kill 16µM, IkB sig inh inconclusive, p53ts 39C tox 13µM
Cc1ccc(CN2C(=O)C(=O)c3cc(Br)cc(C)c32)cc1	p53ts 32C kill inconclusive, IkB sig inh inconclusive, p53ts 39C tox 10µM
CCOc1ccccc1NC(=O)Nc1ccc2nc(N3CCN(C)CC3)cc(C)c2c1	p53ts 32C kill inconclusive, p53ts 39C tox 10µM
CN(c1ccccc1)S(=O)(=O)c1ccc(NC(=O)c2nc(S(C)(=O)=O)ncc2Cl)cc1	p53ts 32C kill inconclusive, IkB sig inh inconclusive, p53ts 39C tox 3.2µM
CC(C)CC(=O)Nc1ccc(-c2cn3ccsc3n2)cc1	p53ts 32C kill 1µM, IkB sig inh inconclusive, p53ts 39C tox 1µM
O=c1ccn([C@@H]2O[C@@H](COP(=O)(O)OP(=O)(O)O)[C@H](O)[C@@H]2O)c(=O)[nH]1	none (no result: Imprint erasure)
CCC(C(=O)NC1CCCCC1)n1c(SCc2cccc(F)c2)nc2ccncc21 (configuration not stated)	IkB sig inh inconclusive
Cc1nn(C(C)(C)C)c(OC(=O)c2ccc3c(c2)OCO3)c1S(=O)(=O)c1ccccc1	p53ts 39C tox 16µM
CCCN(CCC)c1nc(NC2CCN(C(=O)OCC)CC2)nc(OC)n1	IkB sig inh inconclusive, p53ts 39C tox 20µM
CCCN(CCc1ccccc1)[C@H]1CCc2c(O)cccc2C1	none (no result: Imprint erasure)
O=C(O)Cn1c(=O)oc2cc(S(=O)(=O)NC3CCCCC3)ccc21	none
CCCOc1ccc(CN2C(=O)C(=O)c3cccc(C)c32)cc1	p53ts 39C tox 15.8µM
CCOc1ccccc1NC(=O)CSc1nc2cc(OC)c(OC)cc2c2nc(CCn3c(C)nc4ccccc43)nn12	p53ts 32C kill inconclusive, p53ts 39C tox 5.01µM
COc1ccc(C(=O)Nc2cc(OC)ccc2OC)cc1	p53ts 32C kill inconclusive, IkB sig inh inconclusive, p53ts 39C tox inconclusive
CCCn1c(NC(=O)c2ccccc2)nc2ccccc21	IkB sig inh inconclusive
Cc1ccc(S(=O)(=O)Oc2ccc(N=Nc3ccc(-c4ccc(N=Nc5c(O)ccc6cc(S(=O)(=O)O)cc(S(=O)(=O)O)c56)c(C)c4)cc3C)cc2)cc1	none
CC(=O)N(C)C	none (no result: p53ts 32C kill, IkB sig inh, p53ts 39C tox)
O=C1C(Cl)=C(Nc2ccc(S(=O)(=O)Nc3ccccn3)cc2)C(=O)c2ccccc21	IkB sig inh 6.31µM
Cc1noc(C)c1COC(=O)c1ccc(-c2nc3ccccc3s2)s1	none
Cc1cc(C2=NNC(=NC3CC3)SC2)c(C)n1Cc1ccco1	p53ts 39C tox 12.6µM (no result: p53ts 32C kill, IkB sig inh, Imprint erasure)
CCOC(=O)c1ccc(NC(=O)c2nc(S(=O)(=O)Cc3ccccc3)ncc2Cl)cc1	p53ts 39C tox 13µM
Cc1cnc(NC(=O)COc2ccccc2Cl)s1	p53ts 32C kill 3.98µM, p53ts 39C tox 5.01µM
c1ccc2c(c1)Cc1cc3ccccc3nc1-2	p53ts 32C kill 7.94µM, p53ts 39C tox 12.6µM (no result: IkB sig inh)
CO[C@@H]1/C=C\O[C@]2(C)Oc3c(C)c(O)c4c(O)c(cc(O)c4c3C2=O)NC(=O)/C(C)=C\C=C/[C@H](C)[C@@H](O)[C@H](C)[C@H](O)C(C)[C@H](OC(C)=O)[C@@H]1C (some centres not stated)	none (no result: p53ts 32C kill, IkB sig inh, p53ts 39C tox)
CC1CCN(c2ccc(-c3nc(-c4ccccc4)no3)cc2[N+](=O)[O-])CC1	IkB sig inh inconclusive, p53ts 39C tox 22.4µM
COc1ccccc1-c1nnc(SCC(=O)Nc2ccccc2F)o1	IkB sig inh inconclusive
O=C(NC1CC1)c1ccc(-c2nc3ccccc3s2)s1	p53ts 32C kill 0.5µM, IkB sig inh inconclusive, p53ts 39C tox 0.4µM
CN(C)CN1C(=O)S/C(=C2/C(=O)N(CN(C)C)c3ccccc32)C1=O	none
Cc1cc(N2CCN(C)CC2)nc2ccc(NC(=O)Nc3ccc(Cl)cc3)cc12	none
COc1ccc(OCC(=O)Nc2cc(-c3nc4ccccc4s3)ccc2C)cc1	p53ts 39C tox 16µM
CCc1nn(CC(=O)Nc2ccc(C)c(F)c2)c(=O)c2cc3cc(C)ccc3n12	p53ts 39C tox 32µM
Cc1nc2cc(NC(=O)N3c4ccccc4CC3C)ccc2o1 (configuration not stated)	p53ts 32C kill 10µM, p53ts 39C tox 10µM
COc1ccc(-c2csc3c2[N+]2=CCC=C2C3=O)cc1	IkB sig inh inconclusive
CC(C)(C)CC(C)(C)c1ccc(O)c(C[N+](C)(C)[O-])c1	none
CCOC(=O)c1ccc(NC(=O)c2nc(SC(C)C)ncc2Cl)cc1	IkB sig inh inconclusive
CC1(C)N=C(N)N=C(N)N1c1cccc(CSc2ccccc2)c1	none
COc1cccc(/C=C(\C#N)c2nc3ccc(C)cc3[nH]2)c1	none
COc1ccc(-c2nc3ccccc3s2)cc1NC(=O)COc1cccc(C)c1	p53ts 39C tox 10µM
CS(=O)(=O)c1nc(-c2cccs2)cc(C(F)(F)F)n1	p53ts 32C kill inconclusive, IkB sig inh inconclusive, p53ts 39C tox inconclusive
CCOc1ccc(OCc2cccc(C(=O)N3CCCC3)c2)cc1	p53ts 32C kill inconclusive, p53ts 39C tox inconclusive
N#C/C(=C/c1ccc(N2CCOCC2)o1)c1nc2ccccc2[nH]1	p53ts 32C kill 16µM, p53ts 39C tox inconclusive (no result: IkB sig inh, Imprint erasure)
CC(C)CN(CCNC(=O)c1cc(-c2ccc(Cl)s2)nc2ccccc12)CC(C)C	none
O=C(/C=C/N1CCOCC1)c1cc2ccccc2o1	p53ts 32C kill 12.6µM, p53ts 39C tox inconclusive
CCCS(=O)(=O)c1ncc(Cl)c(C(=O)N(Cc2ccccc2)Cc2ccco2)n1	p53ts 32C kill inconclusive, IkB sig inh inconclusive, p53ts 39C tox 3.2µM
CCN(CC)[C@@H](C)C(=O)N1c2ccccc2Sc2ccccc21	none (no result: p53ts 32C kill, p53ts 39C tox, Imprint erasure)
CC#N	none
N#Cc1c(N2CCCC2)nc(N)c2c(N)nc(N3CCCC3)cc12	p53ts 32C kill 13µM
CCN(CC)S(=O)(=O)c1ccc2c(c1)c(=O)c(C(=O)NCc1ccccc1Cl)cn2C	p53ts 32C kill inconclusive, IkB sig inh inconclusive, p53ts 39C tox 6.31µM
CCC(C(=O)NC1CCCCC1)n1c(SCc2cccc(C)c2)nc2ccncc21 (configuration not stated)	p53ts 32C kill 12.6µM, p53ts 39C tox 10µM
Cc1ccc2nc(-c3cccc(NC(=O)c4ccc5c(c4)OCCO5)c3)oc2c1	p53ts 32C kill inconclusive, IkB sig inh inconclusive, p53ts 39C tox inconclusive
C[C@@H]1C(=O)N(C)C(=O)c2nc[nH]c21	none (no result: Imprint erasure)
O=C(O)c1cccc(COc2ccc(CO)cc2Cl)c1	p53ts 32C kill 5.01µM, IkB sig inh inconclusive, p53ts 39C tox 3.98µM
